Assay results taken from the supplement of paper PMC11417369.
In all, about 25,000 sequences were measured (“ln(normalized median fluorescence intensity)”: median about 9.3, highest 2% from about 10 on). Only a selection was taken, and the highest values are over-represented in it overall.

test system: PF3D7_0420300 AP2 domain 1 (GST-tagged); experiment: gcPBM binding intensity (ln(normalized median fluorescence intensity)); higher = stronger DNA binding
How it was run: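 GST-tagged P. falciparum DNA-binding domains produced in E. coli were incubated for 1 h on an Agilent 4 × 180k array of primer-extended double-stranded 36-bp intergenic genomic probes with negative controls. Binding intensity is the highest Masliner-normalised natural-log median intensity across replicate spots of either probe orientation, with bound protein detected by Alexa488 anti-GST antibody at 488 nm.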

| Sequence | gcPBM binding intensity (ln) |
| --- | --- |
| TGGTAATACCCATACACACACACATACCCATATATA [CACACA_site5509] | 10.1 |
| ATAAAAAGGAAACACACACACACACCCATATATATA [CACACA_site904] | 10.2 |
| CCATTTTTTTTATACGCACACGTCATACTTTTAAAA [CACACA_site4988] | 9.46 |
| AAAGATAAAAAAAGTACACACACACCGATATATATA [CACACA_site9006] | 10.2 |
| ACATATACAAGACACACACACAACGTTTTAATAAAT [CACACA_site7017] | 10.2 |
| ACATCAAGCAGACACACACACACACCCACCCACCCA [CACACA_site8012] | 10.4 |
| ATACAGAAAAAAAACACACACACATAATATACATAC [CACACA_site1933] | 10.1 |
| ATTAAAAGGGGGTTTACATGTGTGTGTGTAATATGG [TGCATGCA_negctrl_site293] | 10.2 |
| TATACACATAGACACACACACATACACGCACATACA [CACACA_site6908] | 10.1 |
| ATCTATAAATTTCCACGTACATATATATATATATAT [XGTACX_site4502] | 9.32 |
| AAAAAAAAAAAGAAGGGTACATATTATATATAATAT [XGTACX_site6204] | 9.43 |
| TTGCTTATTAAATGGGGTACATTATATATATATATA [XGTACX_site2515] | 9.49 |
| AATATATATATATGTACACACTCCAATACATATACA [CACACA_site2682] | 9.42 |
| CTAAAATACGAACACACACACACATATAAATAAATA [CACACA_site7872] | 10.3 |
| CACTAAAATGGACACACACACACACCGATATATATA [CACACA_site6139] | 10.2 |
| CACCCATAGAAACACACACACGCATAAAAAAAAAAA [CACACA_site1513] | 9.71 |
| CACCCATAAATATACACACGCACAACACAAAATAAA [CACACA_site2903] | 9.73 |
| AACAATATATTGAATAGTACATATATATAAACATAT [XGTACX_site2811] | 9.46 |
| AGATTTAAATATCATACACACTTTATATATAATACA [CACACA_site4688] | 9.35 |
| TTTTGTTATTATAAATAGTAACATTTGTGAATATAT [TGCATGCA_negctrl_site132] | 8.92 |

| Sequence | gcPBM binding intensity (ln) |
| --- | --- |
| CGCATACACCAACACACACACACATATATATATATA [CACACA_site635] | 10.2 |
| ATACTAAATGAACACACACACATATAGATTTATAAC [CACACA_site6200] | 10.2 |
| ATATATACATATAACACACACATATATATATATATA [CACACA_site2575] | 9.56 |
| TAATAAAAATAAAATTGTACTAATAACATTTCATTA [XGTACX_site3703] | 8.94 |
| AACAAAAAAACAAACACACACACACCCATATATATA [CACACA_site3652] | 9.98 |
| GTTTAACTGTTTTATACACACAATGTATCCAATAAA [CACACA_site5612] | 9.49 |
| TAATATTATTATTTTACACACTTTTTTCCTTTTATC [CACACA_site2457] | 9.45 |
| AGAAATATATCTATTTGTCCGTATATTCATATTTAT [XGTACX_site8427] | 9.4 |
| CAAAAAAAGTTATACACACACACACGGATATAAATA [CACACA_site6619] | 10.1 |
| GGATATAACAAACACACACACACATATATATATATT [CACACA_site4141] | 10.2 |
| TACCTTTATTAATAAAGTACATTAATCTGTGTATAC [XGTACX_site8720] | 9.09 |
| AAGGATATAACATACACACACACACCCATATATATA [CACACA_site4142] | 10.3 |
| TAATAAAAGATATATACACACAAATAAATAAATAAA [CACACA_site7818] | 9.72 |
| AACATAAAAAAAATATGTACATATATAATATATATA [XGTACX_site3764] | 9.29 |
| ATTTATATATATCATACACACTAATATGTATATTAT [CACACA_site5816] | 9.42 |
| TATAAACACCCATATAAACACACATATAAACCAACA [CACACA_site8790] | 9.79 |
| TTAATGGCAAAATAGGCACACACACCGATACATATA [CACACA_site8263] | 9.91 |
| AAAAAATACAAACACACACACACACCCATATATATA [CACACA_site3560] | 10.2 |
| AACACGCGCAGACACACACACACACCCACATATATA [CACACA_site2205] | 10.2 |
| TTTCAAAATGTGTAAAATAAAAATAATATCATTACA [TGCATGCA_negctrl_site521] | 9.08 |

| Sequence | gcPBM binding intensity (ln) |
| --- | --- |
| AATTAACAAAAACACACACACACACCCACAAAAAAA [CACACA_site517] | 10.1 |
| TATAAAAATATATGCACACAAATAAAAAATTATATA [CACACA_site3629] | 9.44 |
| AGGATAAAAGTTATGGTGCATTAACCTATTTAAATA | 9.14 |
| ACCCATATAATATATACACACATATATATATATATA [CACACA_site4731] | 9.52 |
| TATATAAATGGACACACACACACCTTATAATTATTA [CACACA_site6093] | 10.2 |
| CAGTAGTATATACTATGTACATATTTATATTATATT [XGTACX_site4964] | 9.22 |
| AATTCATTATATATACGTACATATTTCTGTATAAAA [XGTACX_site6371] | 9.24 |
| TAAACAGACATATAAACACACATATAAACAGACATA [CACACA_site7214] | 9.91 |
| CACAAACAAAAACACACACACACACCGACAAAAATG [CACACA_site5362] | 10 |
| AAAAAAAACGGACACACACACATAAATATATATAAA [CACACA_site4260] | 10.3 |
| TTTTTATTTATTAATACACACACACCCACCCACAAA [CACACA_site7965] | 10.1 |
| AATATAAGGATATATACACACATAAATACATACATA [CACACA_site7859] | 9.89 |
| ACCTATTTCAAACACACACACACACTAACAAACATA [CACACA_site8233] | 10.3 |
| AAAAAAAAGAAAAACACACACATATATATATAGAAT [CACACA_site1006] | 10.2 |
| AATGTACCCACACCCACACACAAACAAATATATATA [CACACA_site2751] | 9.85 |
| GTCACAAAATAAATTAAACACACAACATCATATATG [CACACA_site8182] | 9.65 |
| TATATATATGTATATGTGCACAGTTTTCTTATTAAA [GTGCAC_site9990] | 9.24 |
| ATGTGTATAATTAAATGTACATATATATATATATAT [XGTACX_site829] | 9.52 |
